{
  "source": "PubChem BioAssay (Tox21)",
  "note": "Several values for one entry are separate records, joined by “and”; a condition that tells them apart may be missing. Equal values may be shown once. Inconclusive results are not listed. Values without a mark were called inactive. Activity calls are given as the source filed them. Calls follow the shape of the dose curve; as a rule, active = well fitted cell-killing curve with a large enough effect in the repeat runs; inconclusive = weak or mixed curves, or effect the other way; inactive = no such curve, though single readings can be large or run the other way. % is scaled to controls: 0 for no effect and ±100 for the full control effect; potency is read from the fitted curve at half-maximal effect.",
  "data": [
    {"test": "qHTS assay for small molecule activators of the heat shock response signaling pathway - cell viability counter screen (AID 743209); also: nearly all actives have a fitted effect of over 50% in size", "conditions": "HSE-bla HeLa viability, CellTiter-Glo luminescence, 5 h; series mostly up to 62.6 µM; activity change, negative = cytotoxicity: at the top concentration", "outline": "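HSE-bla HeLa; 1500 cells/well; overnight 37 C, 5% CO2; compound 5 h 37 C; LiveBLAzer B/G substrate 2.5 h RT; CellTiter-Glo 30 min RT; luminescence.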", "values": [
      {"smiles": "O=[N+]([O-])O.O=[N+]([O-])O.[Cd]", "activity change, negative = cytotoxicity": "-24.1%"},
      {"smiles": "C[C@@H]1CC[C@@]2(OC1)O[C@H]1[C@@H](O)[C@H]3[C@@H]4CC[C@H]5C[C@@H](O[C@@H]6O[C@H](CO)[C@H](O[C@@H]7O[C@H](CO)[C@@H](O)[C@H](O[C@@H]8OC[C@@H](O)[C@H](O)[C@H]8O)[C@H]7O[C@@H]7O[C@H](CO)[C@@H](O)[C@H](O[C@@H]8O[C@H](CO)[C@@H](O)[C@H](O)[C@H]8O)[C@H]7O)[C@H](O)[C@H]6O)[C@H](O)C[C@]5(C)[C@H]4CC[C@]3(C)[C@H]1[C@@H]2C", "Potency": "29.2 µM (active)"},
      {"smiles": "CCCCCCCCCCCCCCCC[N+](C)(C)C", "Potency": "21.1 µM (active) and 43.6 µM (active)"},
      {"smiles": "C=CC(=O)OCC(COC(=O)C=C)(COC(=O)C=C)COC(=O)C=C", "Potency": "2.45 µM (active)"},
      {"smiles": "CCCCCCCCCC[N+](C)(C)CCCCCCCCCC", "Potency": "34.7 µM (active)"},
      {"smiles": "CC(C)[C@H](C(=O)O[C@H](C#N)c1cccc(Oc2ccccc2)c1)c1ccc(Cl)cc1", "activity change, negative = cytotoxicity": "1.26%"},
      {"smiles": "CC[C@H](C)[C@H]1O[C@]2(C=C[C@@H]1C)C[C@@H]1C[C@@H](C/C=C(\\C)[C@@H](O[C@H]3C[C@H](OC)[C@@H](O[C@H]4C[C@H](OC)[C@@H](O)[C@H](C)O4)[C@H](C)O3)[C@@H](C)/C=C/C=C3\\CO[C@@H]4[C@H](O)C(C)=C[C@@H](C(=O)O1)[C@]34O)O2", "Potency": "12.9 µM (active)"},
      {"smiles": "CC(=O)[O-].[Tl+]", "activity change, negative = cytotoxicity": "-7.05% [at 81.1 µM]"},
      {"smiles": "CCCOCC(=Nc1ccc(Cl)cc1C(F)(F)F)n1ccnc1", "Potency": "12.3 µM (active)"},
      {"smiles": "CC1(C)CN=C(NN=C(/C=C/c2ccc(C(F)(F)F)cc2)/C=C/c2ccc(C(F)(F)F)cc2)NC1", "Potency": "24.5 µM (active)"},
      {"smiles": "Cc1cc(N=Nc2ccccc2C)ccc1N", "activity change, negative = cytotoxicity": "-25.1%"},
      {"smiles": "CC(=O)[O-].CC(=O)[O-].[Hg+2]", "Potency": "1.38 µM (active)"},
      {"smiles": "O=[N+]([O-])c1c2ccccc2cc2ccccc12", "activity change, negative = cytotoxicity": "-1.55% [at 81.1 µM]"},
      {"smiles": "CCCCCCCCCBr", "activity change, negative = cytotoxicity": "8.72% [at 81.1 µM]"},
      {"smiles": "CC[C@H]1C[C@@H]2C[C@H]3c4[nH]c5ccc(OC)cc5c4CCN(C2)[C@@H]13", "activity change, negative = cytotoxicity": "-26% [at 81.1 µM]"},
      {"smiles": "[CH3][Hg][Cl]", "Potency": "54.8 µM (active)"},
      {"smiles": "O=[N+]([O-])c1cc(C(F)(F)F)c(Cl)c([N+](=O)[O-])c1Cl", "Potency": "2.19 µM (active)"},
      {"smiles": "C[C@@H]1O[C@@H](O[C@@H]2C=C3CC[C@@H]4[C@H](CC[C@]5(C)[C@@H](c6ccc(=O)oc6)CC[C@]45O)[C@@]3(C)CC2)[C@H](O)[C@H](O)[C@H]1O", "Potency": "0.006 µM (active)"},
      {"smiles": "COc1cc(C=O)cc2c1[C@H](COC(N)=O)[C@]1(OC(C)=O)ON2C[C@H]2[C@@H]1N2C(C)=O", "Potency": "2.45 µM (active)"},
      {"smiles": "c1ccc(OCC2CO2)cc1", "note": "(centres undefined)", "activity change, negative = cytotoxicity": "-28.6% [at 81.1 µM]"},
      {"smiles": "CCCCCCCCCCCCCC[P+](CCCCCC)(CCCCCC)CCCCCC", "note": "(tested in a mixture with another compound)", "Potency": "3.47 µM (active)"},
      {"smiles": "O=C/C(Cl)=C(/Cl)C(=O)O", "Potency": "38.9 µM (active)"},
      {"smiles": "CCCCCCCCCCCCCCC(Br)C(=O)O", "note": "(centres undefined)", "Potency": "24.5 µM (active)"},
      {"smiles": "CCCN(CC)CC1COC2(CCC(C(C)(C)C)CC2)O1", "note": "(centres undefined)", "activity change, negative = cytotoxicity": "-10.5%"}
    ]}
  ]
}
